Measurements published in PubChem BioAssay.

Experiment: reducers of endogenous Her2 protein level, primary screen, SKBR3 breast tumor cells, AlphaScreen, ATP viability (AID 461);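 further: percent of carrier control wells set as 100% viability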
Conditions: 18-24 h, measured here: SKBR3 viability, ATP luminescence, at 10 µM

With `CCOC(=O)c1ccc(NS(=O)(=O)c2ccc3c(c2)oc(=O)n3C)cc1` as the compound, how does the viability read?
The viability was 132%.

Which viability does the source give for `O=C(Nc1ccc2c(c1)OCCO2)NC1CCCCC1` here?
Its viability is 126%.

Which viability does the source give for `O=C(CSc1nnnn1-c1ccccc1Cl)Nc1ccc2c(c1)OCCO2` here?
The viability was 91.5%.

For `COc1ccc(-c2nc(CSCC(=O)NCc3ccc4c(c3)OCO4)c(C)o2)cc1OC`, which viability is on record?
Its viability is 98%.

Which viability does the source give for `Cc1cnc(NC(=O)CSc2nnc(COc3c(C)cccc3C)o2)s1` here?
The viability was 83%.

For `Cc1cccc(C2CC(c3ccccc3)Nc3nc(N)nn32)c1` (stereo not given), which viability is on record?
Its viability is 92%.

With `CCc1ccccc1N1CC23C=CC(O2)C(C(=O)O)C3C1=O` (stereo not given) as the compound, how does the viability read?
The viability was 102%.

For `CCOC(=O)C1CCN(Cc2ccc(F)c(Br)c2)CC1`, which viability is on record?
Its viability is 122%.

For `CCOc1ccccc1N1Cc2cc(C)c(C)cc2C1`, which viability is on record?
The viability was 92.5%.

For `CCN1CCN(C(CNC(=O)c2ccc3c(c2)OCO3)c2cccnc2)CC1` (stereo not given), which viability is on record?
The viability was 89.5%.

With `O=C(NCCSc1c[nH]c2ccccc12)c1ccco1` as the compound, how does the viability read?
Its viability is 112%.

Which viability does the source give for `COCCNC(=O)CN(C)S(=O)(=O)c1ccc(Br)cc1` here?
The viability was 113%.

For `COc1cc(C(=O)Nc2cccc(-c3nncn3C)c2)cc(OC)c1OC`, which viability is on record?
The viability was 102%.

Which viability does the source give for `CN1CCN(Cc2nc3c(c(=O)n(C)c(=O)n3C)n2Cc2ccccc2Cl)CC1` here?
Its viability is 80.5%.

With `O=C(OCCN=C1NS(=O)(=O)c2ccccc21)C1CC(=O)N(c2ccc(Cl)cc2)C1` (stereo not given) as the compound, how does the viability read?
Its viability is 114%.

Which viability does the source give for `COc1cccc2cc(C(=O)OC3CCN(C)CC3)c(=O)oc12` here?
Its viability is 96%.

Which viability does the source give for `Cc1cccc(N2C(=O)CC(N3CCN(c4cccc(C(F)(F)F)c4)CC3)C2=O)c1` (stereo not given) here?
Its viability is 94.5%.

Which viability does the source give for `O=c1c2ccccc2nc2n1CCN2` here?
The viability was 84%.

For `CCOC(=O)C1=C(C)Nc2nnnn2C1c1ccc(OC)c(Br)c1` (stereo not given), which viability is on record?
The viability was 106%.

With `COc1ccc(-n2c(Cc3cccn3C)nnc2SCC(N)=O)cc1` as the compound, how does the viability read?
Its viability is 94.5%.

With `COc1ccccc1NC(=O)CSc1nnc(Cc2cccn2C)n1-c1ccc(F)cc1` as the compound, how does the viability read?
The viability was 96.5%.

Which viability does the source give for `CC(=O)Nc1cccc(Oc2nc(C)cc(C)c2C#N)c1` here?
The viability was 96.5%.

For `COc1ccc(CNC(=O)c2ccc(CN3CCOCC3)cc2)cc1`, which viability is on record?
The viability was 116%.

For `Cc1cc(OCC(=O)NCCO)cc(C)c1Cl`, which viability is on record?
Its viability is 99%.

For `COc1ccc(C)cc1S(=O)(=O)N1CCN(S(=O)(=O)c2cc(C)ccc2OC)CC1`, which viability is on record?
The viability was 110%.

For `CCCCC(NS(=O)(=O)c1ccc(OC)cc1)C(=O)O` (stereo not given), which viability is on record?
Its viability is 110%.

Which viability does the source give for `CCOc1ccc(Cn2nnc(C(=O)Nc3ccc(OC)cc3OC)c2N)cc1` here?
The viability was 96.5%.

Which viability does the source give for `Cc1cc(C)c(NC(=O)CSc2nc3c(c(=O)n2C)SC(C)C3)c(C)c1` (stereo not given) here?
Its viability is 93.5%.

For `COc1ccccc1N1C(=O)CCC1(C#N)c1ccccc1` (stereo not given), which viability is on record?
Its viability is 97%.

Which viability does the source give for `CCOc1ccc(N(CC(=O)NC2CCCC(C)C2C)S(=O)(=O)c2c(C)noc2C)cc1` (stereo not given) here?
The viability was 89.5%.

With `CCN1C(=O)c2ccccc2S(=O)(=O)c2ccc(C(=O)NCc3cccnc3)cc21` as the compound, how does the viability read?
The viability was 95.5%.

Which viability does the source give for `Cc1ccc(C(=O)CC2(O)C(=O)N(C)c3ccc(Br)cc32)c(C)c1` (stereo not given) here?
The viability was 85%.

For `CCN1CCN(C(=O)c2cn(CC)c3ccc(S(=O)(=O)N(C)C)cc3c2=O)CC1`, which viability is on record?
Its viability is 85.5%.

Which viability does the source give for `COc1ccc(OC)c(NC(=O)CSc2nnc(Cc3cccn3C)n2-c2ccc(F)cc2)c1` here?
The viability was 81%.

Which viability does the source give for `CCOc1ccc(-c2nnc(SCC(=O)N3CCN(c4ccccc4)CC3)o2)cc1` here?
Its viability is 103%.

For `COCCCN(C)C1CCN(C(=O)Nc2ccc(F)cc2)CC1`, which viability is on record?
The viability was 106%.

Which viability does the source give for `COc1cccc(C2CC(=O)Nc3c2c(=O)n(C)c(=O)n3C)c1OC` (stereo not given) here?
The viability was 98.5%.

For `CCCC(=O)C1=C(N(C)c2ccccc2)CC(C)(C)C(C(=O)OC)C1=O` (stereo not given), which viability is on record?
The viability was 95%.

For `CC(=O)N1c2c(cc(Br)cc2S(=O)(=O)NCC2COc3ccccc3O2)CC1C` (stereo not given), which viability is on record?
The viability was 97.5%.

For `CCCCNC(=O)Cn1c(=O)n(C)c2ccccc21`, which viability is on record?
The viability was 105%.
